Only some compounds are listed: those with a hit (about 4.8% of all), similar ones and a draw of the others.
SKKanGAS inh: inhibitors of SKKanGAS S. pyogenes growth in kanamycin (SK-promoter or general growth effect). BacTiter-Glo, 6 h. inhibition, % at 7.5 µM. 300,000 tested, 1.3% active. AID 1662;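 active means mean replicate score, as percent of positive control median, at least 50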;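 further: strain carries kanamycin resistance gene driven by streptokinase promoter and grows in 40 µg/ml kanamycin; loss of luminescence reflects streptokinase promoter inhibition or plain growth inhibition; 0% = median of DMSO wells and 100% = positive control at its reference dose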
tim23-1 inh: growth inhibitors of tim23-1 mutant yeast; S. cerevisiae tim23-1 growth, BacTiter-Glo luminescence, 24 h; 330,000 tested, 1.3% active; AID 463212; inhibition, % at 20 µM;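 active means growth inhibition of the mutant yeast at or above 50%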;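 further: temperature-sensitive mutant grown at 25 °C; plate controls were DMSO-treated mutant yeast for no effect and medium wells lacking yeast for full effect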
NALP1 yeast inh: NALP1 inhibition; inhibition, % at 10 µM; 280,000 tested, 0.61% active; AID 2071; S. cerevisiae NALP1/ASC/caspase-1 growth, X-gal OD620, 72 h; in the data active means inhibition mostly above about 24%, no sharp cut-off; inactive means mostly below about 32%
tim10-1 inh: tim10-1 yeast growth inhibition. S. cerevisiae tim10-1 ts strain growth, BacTiter-Glo, 24 h. 330,000 tested, 2.2% active. AID 463190. inhibition, % at 20 µM;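 active means inhibition of at least 40%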;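 further: mutant grown at 25 °C; 0% = DMSO wells with yeast and 100% = wells holding no yeast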
TIM10 inh: TIM10 yeast growth inhibition; S. cerevisiae TIM10 strain growth, BacTiter-Glo luminescence, 24 h; inhibition, % at 10 µM; 330,000 tested, 1.4% active;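 active means inhibition of 40% or more at the single tested concentration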;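 further: wild-type TIM10 isogenic control strain grown at permissive 25 °C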
PfHsp90 yeast 2: growth inhibition of yeast expressing Plasmodium Hsp90 | S. cerevisiae expressing PfHsp90, BacTiter-Glo ATP, 48 h; yeast lacking PDR1 and PDR3 efflux regulators | inhibition, % at 9.4 µM | 310,000 tested, 0.32% active | AID 504621;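 active means every replicate shows inhibition above about 80%, whatever the replicate mean, limit read from the data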;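 further: 0% = DMSO neutral controls and 100% = 20 µM radicicol positive controls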
Starred values were filed as active, the others as inactive; ? = inconclusive; / = not tested or not shown.

SMILES	SKKanGAS inh	tim23-1 inh	NALP1 yeast inh	tim10-1 inh	TIM10 inh	PfHsp90 yeast 2
N=C1S/C(=C\c2ccco2)C(=O)N1c1nccs1	80.7*	8.1	-11.1	-11.7	20.5	-83.9
Cc1cccc(C(=O)Nc2c(C#N)c(C)c(C)n2Cc2ccccc2)c1	-12.9	18.9	30.6	10.0	18.1	43.2
Cc1ccc(S(=O)(=O)c2nc(-c3ccccc3)oc2N2CCC(C(N)=O)CC2)cc1	-3.4	5.5	33.9*	7.5	9.1	-2.3
O=C(Nc1ccccc1)Nc1cc(OCC(F)(F)F)cc(OCC(F)(F)F)c1	51.7*	/	8.3	/	/	-55.5
S=C(NCCc1ccccc1)NC1CCC(NC(=S)NCCc2ccccc2)CC1 (stereo not drawn)	-5.1	-8.1	-8.7	6.0	-6.1	-10.9
Cc1cc(NC(=O)c2cc(F)c(F)cc2Cl)no1	-2.6	4.5	30.5	4.6	-6.5	6.3
CCN1/C(=C/C=C2/SC(=Nc3cccc4ncccc34)N(C)C2=O)Sc2ccccc21	/	/	/	/	/	15.3
COC(=O)c1ccc(C)c(NC(=O)c2ccc(Cn3cc([N+](=O)[O-])cn3)o2)c1	1.3	8.3	16.3	16.8	11.8	-8.0
O=C(/C=C/c1ccco1)Nc1nc(-c2ccccn2)cs1	55.4*	-29.6	-4.4	-44.8	-19.0	-7.7
O=C(Nc1ccc2nn(-c3ccc(F)cc3)nc2c1)c1cccnc1	-1.6	14.1	8.3	-3.4	11.9	31.0
CCCN(CCC)c1nc(-c2ccccn2)nc2ccccc12	97.3*	-20.8	21.2	16.9	31.7	-3.8
Cc1csc2nc(CSc3nc4ccccc4o3)c(Br)n12	60.1*	41.5	6.3	33.4	39.3	-20.3
COc1ccc2cc(-c3[nH]ncc3CN3CCCC3c3nonc3C)ccc2c1 (stereo not drawn)	-8.4	32.7	8.8	19.6	23.3	-17.6
COc1ccc2cc(CN(Cc3ccco3)C(=S)NCC3CCCO3)c(=O)[nH]c2c1 (stereo not drawn)	-5.4	14.6	12.3	20.0	10.4	-14.5
Cc1c(C(=O)Nc2nc(-c3ccccn3)cs2)oc2ccccc12	/	42.0	/	21.5	2.6	?
CCc1ccc(Nc2n[n+](-c3ccccc3)c(-c3c(Cl)cccc3Cl)s2)cc1	87.7*	-2.2	18.3	9.7	-6.1	-2.7
Cc1ccc(C(=O)CC(=O)c2ccccc2)cc1	52.7*	27.1	24.4	11.8	9.2	13.3
COc1cccc(/C=N/NC(=O)c2nnn(-c3nonc3N)c2C(C)C)c1OCc1ccc(F)cc1	60.3*	24.0	-6.2	33.6	-8.2	-11.5
CC(Cc1ccccc1)NC(=O)c1cc([N+](=O)[O-])ccc1Cl (stereo not drawn)	-3.6	14.2	35.9*	3.4	-15.6	-26.8
CCOC(=O)c1ccc(N2C(=O)CC(N3CCC(O)(c4ccc(Br)cc4)CC3)C2=O)cc1 (stereo not drawn)	0.2	9.7	-8.9	15.4	13.5	96.4*
CC(=O)/C(=C\N(C)C)Sc1ccc(Cl)cc1	1.4	-1.5	28.0	-7.9	-3.8	-24.7
COc1ccc(C(=O)N2c3cc4c(cc3C(C)=CC2(C)C)OCO4)cc1	-14.5	/	26.3*	/	/	-18.3
CCn1cc(CN2CCC(C(=O)Nc3ccc(Oc4ccccc4)nc3)CC2)cn1	-2.6	-10.7	34.2*	-17.9	-0.9	-10.9
O=S(=O)(Nc1nc2ccccc2nc1Nc1cccc(S(=O)(=O)N2CCCCC2)c1)c1ccccc1	64.1*	23.9	39.5	12.1	13.9	-28.3
O=C(NCc1ccccn1)Nc1cc(Cl)cc(Cl)c1	76.9*	15.5	18.0	21.7	-1.5	12.6
O=C(CCS(=O)(=O)c1ccc(Br)s1)NC1CCCCCC1	-9.0	29.8	2.6	37.9	-7.5	/
CCOC(=O)C1CCCN(C(=O)c2ccc3c(c2)N(C)C(=O)/C(=C/c2ccccc2Cl)S3)C1 (stereo not drawn)	104.9*	32.0	13.1	31.1	1.9	27.8
CCOC(=O)c1c(-c2ccc(C)o2)csc1NC(=O)COC(=O)c1ccc(NC(N)=O)cc1	67.9*	-14.4	-21.0	13.5	-9.2	-1.3
O=C(CC1SC(=Nc2ccccc2)N(CCc2c[nH]c3ccccc23)C1=O)Nc1ccccc1F (stereo not drawn)	85.8*	9.5	/	9.8	3.2	-3.2
